Unmarked numbers belong to inactive results. Results filed as inconclusive are left out. The source made the active and inactive calls. Unless noted, calls come from the whole dose curve; as a rule, active = well fitted curve in the direction sought with a large enough effect in the repeat runs; inconclusive = weak or mixed curves; inactive = no such curve, though single readings can be large; an effect the other way counts as inactive or inconclusive.

For test [1], the target named is Progesterone receptor (Homo sapiens) (UniProt P06401). Description: qHTS assay to identify small molecule agonists of the progesterone receptor (PR) signaling pathway (AID 1346784; calls by dose curve; note: nearly all actives have a fitted effect of over 30% in size). In a few lines: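 Reporter assay, GripTite PR-UAS-bla HEK 293T cells: 16 hr exposure to DMSO-dissolved compounds at 37C, 5% CO2, in steroid-depleted (2% charcoal-stripped FBS) medium; beta-lactamase measured by FRET fluorescence.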
(qHTS replaces the single test concentration by a dilution series.)

The target is the same in test [2]. Description: qHTS assay to identify small molecule antagonists of the progesterone receptor (PR) signaling pathway (AID 1346795; active = well fitted inhibition curve with a large enough effect in the signal ratio in the repeat runs, not every such curve was filed as active; the % refers to the signal ratio). The essentials: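 Stimulus R5020 at 1 nM final; cells HEK293T PR-UAS-bla; medium with 2% charcoal-stripped FBS; compound exposure 16 hr at 37C, 5% CO2; detection by FRET beta-lactamase substrate, 2 hr, room temperature.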
Test [3] in a line: qHTS assay to identify small molecule antagonists of the progesterone receptor (PR) signaling pathway - cell viability counter screen (AID 1346798). Note: nearly all actives have a fitted effect of over 50% in size. Note: potency is the fitted concentration of half-maximal effect. The essentials: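 In the same plates used for the beta-lactamase readout, cell viability of compound- and R5020-treated PR-UAS-bla HEK293T cells (16 hr, 37C) was assessed by CellTiter-Glo luminescence.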
Test [4] is described as follows: qHTS assay to identify small molecule agonists of the progesterone receptor (PR) signaling pathway - cell viability counter screen (AID 1346799; calls by dose curve; note: nearly all actives have a fitted effect of over 45% in size). In a few lines: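 Multiplexed viability read: CellTiter-Glo luminescence, 30 min RT, following LiveBLAzer FRET measurement on PR-UAS-bla HEK293T cells exposed to compounds 16 hr.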
Test [5] is described as follows: qHTS assay to identify small molecule antagonists of the TGF-beta/Smad signaling pathway - cell viability counter screen (AID 1346824). Note: nearly all actives have a fitted effect of over 50% in size. In a few lines:
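SBE-bla HEK 293T cells were plated overnight at 37 C, then given compounds in DMSO plus TGF-beta1 (added as 0.25 ng/mL solution) for 5 hr. After the bla read, CellTiter-Glo was added to the same wells and luminescence read after 30 min at room temperature.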

A short description of test [6]: qHTS assay to identify small molecule agonists of the TGF-beta/Smad signaling pathway - cell viability counter screen (AID 1346829). Note: top concentration of the series differs between compounds; nearly all actives have a fitted effect of over 45% in size. The essentials: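 Luminescence from CellTiter-Glo, read after a 30 min room-temperature incubation, gives cell viability of SBE-bla HEK 293T cells treated 5 hr with compounds at 37 C.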
Test [7] can be described thus: Caspase-3/7 induction in HepG2 cells by small molecules, qHTS assay (AID 1346978). Note: nearly all actives have a fitted effect of over 15% in size. In a few lines:
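Wild-type HepG2 cells (2,000/well) were settled 5 h at 37 C, 5% CO2, then exposed to compounds in DMSO for 17 h. Caspase-3/7 activity was read by luminescence 30 min after adding Caspase-Glo 3/7 reagent at room temperature.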

Test [8] is described as follows: Caspase-3/7 induction in CHO-K1 cells by small molecules, qHTS cell viability counter screen (AID 1346979). Note: nearly all actives have a fitted effect of over 35% in size. In a few lines:
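Following a 5hr settling period, CHO-K1 cells at 1,500 per well received DMSO-dissolved compounds. Cell viability was quantified 16hr later by CellTiter-Fluor fluorescence, measured after 1hr with reagent at 37C.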

Test [9] can be described thus: Caspase-3/7 induction in CHO-K1 cells by small molecules, qHTS assay (AID 1346980). Note: nearly all actives have a fitted effect of over 15% in size. The essentials:
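Wild-type cells were seeded at 1,500 per well and settled 5 hr at 37 C, 5% CO2, then exposed to DMSO-dissolved compounds for 17 hr. Caspase-Glo 3/7 reagent was added, and luminescence was read after 30min at room temperature.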

Test [10] is described as follows: Caspase-3/7 induction in HepG2 cells by small molecules, qHTS cell viability counter screen (AID 1346981). Note: series mostly up to about 92 µM; nearly all actives have a fitted effect of over 30% in size. The essentials: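 Counter screen for cytotoxicity: HepG2 exposed 16 hr to compounds, then CellTiter-Fluor viability signal (fluorescence, 1 hr reagent incubation).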
In test [11] the target is Nuclear receptor subfamily 1 group I member 2 (Rattus norvegicus) (UniProt Q9R1A7). The test is described as follows: Rat pregnane X receptor (rPXR) activation by small molecules, qHTS assay (AID 1346983). Note: nearly all actives have a fitted effect of over 20% in size. The conditions noted are these: rPXR luciferase reporter cells, One-Glo luminescence, 24 h; max activation: stronger effect = higher value. In a few lines:
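Cell-based rPXR luciferase reporter assay, 2,000 cells per well, rested 5hr at 37 C before compound addition in DMSO, then 24 hr at 37 C. One-Glo reagent was added and luminescence read after 30 min at room temperature.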

The target in test [12] is Nuclear receptor subfamily 1 group I member 2 (Homo sapiens) (UniProt O75469). Description: CYP3A4 induction through human pregnane X receptor (PXR) by small molecules, qHTS assay (AID 1346984). Note: nearly all actives have a fitted effect of over 40% in size. The essentials: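 DPX-2 reporter cells; 24h cpd, 37C; Luciferin-IPA 3uM final x3h; One-Glo 30 min RT; lumi read.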
Test [13] has as its target Cytochrome P450 2D6 (Homo sapiens) (UniProt P10635). Description: Cytochrome P450 Family 2 Subfamily D Member 6 (CYP2D6) small molecule antagonists: luciferase reporter qHTS assay (AID 1671196). Note: nearly all actives have a fitted effect of over 50% in size. Note: potency is the fitted concentration of half-maximal effect. The essentials: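 Inhibition of CYP2D6 was gauged by loss of luminescence, since light produced tracks the luciferin generated from a proluciferin substrate. A 10 min room-temperature preincubation preceded 1 h NADPH-supported turnover.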

A short description of test [14]: qHTS assay to identify small molecule agonists of the TGF-beta/Smad signaling pathway (AID 1346859; active = well fitted activation curve with a large enough effect in the signal ratio in the repeat runs, not every such curve was filed as active; the % refers to the signal ratio; note: series mostly up to about 77 µM). The essentials:
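Screening used HEK 293T SBE-bla cells at 4,000/well. Test agents: 5 hr, 37 C. Detection: FRET substrate, 2 hr RT, then excitation 405 nm with emissions at 460 and 530 nm.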

Test [15] concerns the target Nuclear receptor subfamily 1 group I member 2 (Homo sapiens) (UniProt O75469). The test is described as follows: Human pregnane X receptor (PXR) small molecule agonists, qHTS assay (AID 1346982). Note: nearly all actives have a fitted effect of over 35% in size. In a few lines:
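Luminescence (ONE-Glo, 30 min RT) after 24 hr compound exposure of PXR-Luc HepG2 cells; cells rested 5 hr post-plating in 5% charcoal-stripped FBS medium.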

The target in test [16] is Cytochrome P450 2C19 (Homo sapiens) (UniProt P33261). Description: Cytochrome P450 Family 2 Subfamily C Member 19 (CYP2C19) small molecule antagonists: luciferase reporter qHTS assay (AID 1671197). Note: nearly all actives have a fitted effect of over 65% in size. Note: potency is the fitted concentration of half-maximal effect. The essentials:
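CYP2C19 P450-Glo, 1536-well qHTS. Cpd + enzyme/proluciferin substrate 10 min RT; + NADPH regen, 37C 1 h; stop with luciferin detection reagent, 20 min RT, luminescence (RLU). Pos ctrl ketoconazole.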
(In a reporter assay the amount or activity of a reporter protein is the signal.)

A short description of test [17]: Human pregnane X receptor (PXR) small molecule agonists, qHTS cell viability counter screen (AID 1346977). Note: nearly all actives have a fitted effect of over 50% in size. The essentials: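 In each well, the PXR reporter HepG2 line was checked for viability: CellTiter-Fluor reagent added 23hr post-dosing, fluorescence read after 1hr incubation at 37C.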
The target of test [18] is Thyrotropin-releasing hormone receptor (Homo sapiens) (UniProt P34981). The test is described as follows: qHTS assay to identify small molecule antagonists of the thyrotropin-releasing hormone receptor (TRHR) signaling pathway (AID 1346877; active = well fitted inhibition curve with a large enough effect in the repeat runs, not every such curve was filed as active; note: series mostly up to about 51 µM). The essentials:
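In this cell-based calcium flux format, HEK293 cells expressing TRHR received test compound for 5 min before the agonist TRH (1 nM final). Dye loading lasted 2 h at 37 °C.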

Test [19] shares this target. Description: qHTS assay to identify small molecule agonists of the thyrotropin-releasing hormone receptor (TRHR) signaling pathway (AID 1346891; calls by dose curve; note: series mostly up to about 58 µM). In a few lines:
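Readout was intracellular calcium fluorescence in TRHR-Hek293 cells. Cells were incubated 18 h, dye-loaded 2 h at 37 °C, and treated with compound in agonist mode.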
% is set by controls: 0 for no effect and ±100 for the full control effect.

Sequence of Nuclear receptor subfamily 1 group I member 2 (Rattus norvegicus) (Q9R1A7 whole entry, looked up): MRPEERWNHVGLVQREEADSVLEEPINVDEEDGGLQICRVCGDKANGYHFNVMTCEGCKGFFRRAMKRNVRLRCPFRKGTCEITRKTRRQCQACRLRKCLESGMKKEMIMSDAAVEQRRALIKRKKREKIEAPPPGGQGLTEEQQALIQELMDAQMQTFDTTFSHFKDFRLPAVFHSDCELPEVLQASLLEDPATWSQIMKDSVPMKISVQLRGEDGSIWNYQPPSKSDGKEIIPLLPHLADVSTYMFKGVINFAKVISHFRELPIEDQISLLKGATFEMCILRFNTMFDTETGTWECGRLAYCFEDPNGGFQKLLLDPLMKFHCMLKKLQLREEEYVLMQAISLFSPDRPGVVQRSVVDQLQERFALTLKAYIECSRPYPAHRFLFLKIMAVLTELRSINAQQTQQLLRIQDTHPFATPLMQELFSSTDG
Sequence of Cytochrome P450 2D6 (Homo sapiens) (P10635 whole entry, looked up): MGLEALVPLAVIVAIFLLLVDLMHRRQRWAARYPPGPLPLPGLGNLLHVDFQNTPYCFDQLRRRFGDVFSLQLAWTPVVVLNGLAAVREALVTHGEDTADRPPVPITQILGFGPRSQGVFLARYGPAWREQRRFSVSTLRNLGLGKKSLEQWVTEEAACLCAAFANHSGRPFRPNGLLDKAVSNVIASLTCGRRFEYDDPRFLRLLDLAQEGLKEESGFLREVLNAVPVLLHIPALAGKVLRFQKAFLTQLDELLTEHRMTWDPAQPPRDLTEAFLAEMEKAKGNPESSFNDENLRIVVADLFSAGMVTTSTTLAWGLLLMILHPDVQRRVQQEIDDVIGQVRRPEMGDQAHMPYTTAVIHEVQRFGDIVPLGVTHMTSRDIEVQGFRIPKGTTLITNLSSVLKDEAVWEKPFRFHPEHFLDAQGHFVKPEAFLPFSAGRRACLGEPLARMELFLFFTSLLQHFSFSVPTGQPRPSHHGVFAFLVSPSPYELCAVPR
Sequence of Thyrotropin-releasing hormone receptor (Homo sapiens) (P34981 whole entry, looked up): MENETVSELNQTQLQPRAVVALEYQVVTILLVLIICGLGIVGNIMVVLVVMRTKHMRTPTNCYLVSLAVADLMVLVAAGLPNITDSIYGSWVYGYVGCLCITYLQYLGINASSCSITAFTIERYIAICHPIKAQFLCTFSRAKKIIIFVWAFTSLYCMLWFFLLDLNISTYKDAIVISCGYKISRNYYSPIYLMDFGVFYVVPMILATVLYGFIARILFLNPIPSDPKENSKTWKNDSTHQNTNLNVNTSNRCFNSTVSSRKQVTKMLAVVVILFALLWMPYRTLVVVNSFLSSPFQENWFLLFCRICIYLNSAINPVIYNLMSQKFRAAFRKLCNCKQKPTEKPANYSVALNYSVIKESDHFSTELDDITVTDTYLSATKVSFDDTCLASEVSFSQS
Sequence of Progesterone receptor (Homo sapiens) (P06401 whole entry, looked up): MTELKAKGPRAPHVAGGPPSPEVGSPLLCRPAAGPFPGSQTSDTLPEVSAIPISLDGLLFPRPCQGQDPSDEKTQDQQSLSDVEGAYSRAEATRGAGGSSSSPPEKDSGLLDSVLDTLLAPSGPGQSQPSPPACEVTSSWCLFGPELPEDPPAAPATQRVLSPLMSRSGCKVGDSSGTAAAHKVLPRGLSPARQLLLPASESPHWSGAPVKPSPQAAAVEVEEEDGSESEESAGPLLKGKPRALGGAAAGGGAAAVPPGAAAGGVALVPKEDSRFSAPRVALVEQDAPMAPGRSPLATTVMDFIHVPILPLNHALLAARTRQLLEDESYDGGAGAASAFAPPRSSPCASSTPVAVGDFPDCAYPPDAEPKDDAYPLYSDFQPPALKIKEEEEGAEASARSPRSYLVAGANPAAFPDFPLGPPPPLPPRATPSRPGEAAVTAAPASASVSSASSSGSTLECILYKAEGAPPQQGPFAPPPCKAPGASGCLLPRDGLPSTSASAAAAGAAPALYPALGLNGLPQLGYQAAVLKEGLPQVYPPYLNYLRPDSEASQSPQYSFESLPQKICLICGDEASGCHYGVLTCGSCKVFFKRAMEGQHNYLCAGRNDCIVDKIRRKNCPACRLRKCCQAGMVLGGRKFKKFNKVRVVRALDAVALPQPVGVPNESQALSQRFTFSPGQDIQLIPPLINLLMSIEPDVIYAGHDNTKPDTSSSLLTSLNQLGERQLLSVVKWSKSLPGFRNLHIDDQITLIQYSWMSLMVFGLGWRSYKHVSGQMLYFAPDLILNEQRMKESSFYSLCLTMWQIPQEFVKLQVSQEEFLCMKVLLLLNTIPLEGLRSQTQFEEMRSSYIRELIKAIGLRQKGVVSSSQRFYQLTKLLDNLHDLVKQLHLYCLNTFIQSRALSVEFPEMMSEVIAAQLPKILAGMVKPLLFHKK
Sequence of Cytochrome P450 2C19 (Homo sapiens) (P33261 whole entry, looked up): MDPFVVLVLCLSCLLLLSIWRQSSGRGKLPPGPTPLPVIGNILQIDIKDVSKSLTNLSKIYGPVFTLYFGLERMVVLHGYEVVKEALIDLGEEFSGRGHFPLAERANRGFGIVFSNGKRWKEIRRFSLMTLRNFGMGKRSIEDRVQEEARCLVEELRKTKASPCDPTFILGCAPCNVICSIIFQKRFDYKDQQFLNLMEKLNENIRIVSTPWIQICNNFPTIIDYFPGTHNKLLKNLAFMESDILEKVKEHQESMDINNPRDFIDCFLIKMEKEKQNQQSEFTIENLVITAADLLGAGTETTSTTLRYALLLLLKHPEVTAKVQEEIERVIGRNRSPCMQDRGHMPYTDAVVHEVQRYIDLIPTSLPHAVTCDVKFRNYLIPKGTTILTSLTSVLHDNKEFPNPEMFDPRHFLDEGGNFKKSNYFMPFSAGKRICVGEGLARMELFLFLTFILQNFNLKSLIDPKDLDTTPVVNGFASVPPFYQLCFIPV
Sequence of Nuclear receptor subfamily 1 group I member 2 (Homo sapiens) (O75469 whole entry, looked up): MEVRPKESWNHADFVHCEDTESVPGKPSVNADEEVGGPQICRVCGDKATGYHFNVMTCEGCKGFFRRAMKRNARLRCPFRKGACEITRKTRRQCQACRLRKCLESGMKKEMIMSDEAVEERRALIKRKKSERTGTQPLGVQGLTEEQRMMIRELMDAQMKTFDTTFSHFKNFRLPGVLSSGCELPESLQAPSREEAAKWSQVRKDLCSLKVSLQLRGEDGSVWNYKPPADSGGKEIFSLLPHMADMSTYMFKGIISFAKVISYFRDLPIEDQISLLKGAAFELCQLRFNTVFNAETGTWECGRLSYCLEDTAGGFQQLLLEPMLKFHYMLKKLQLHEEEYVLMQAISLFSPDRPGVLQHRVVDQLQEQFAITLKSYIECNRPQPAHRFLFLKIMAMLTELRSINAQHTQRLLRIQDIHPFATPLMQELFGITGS

On to `OC(CCN1CCCCC1)(c1ccccc1)C1CCCCC1` (stereo not given), for which the compound was classed as inactive in test [1] and in test [7]. For the same compound, the Potency entry in test [2], in test [3], in test [4], in [5], in test [6] and in [8] was “inactive” each time. The Potency entry in test [9], in test [10] and in test [12] was “inactive” in each case. The max activation in test [11] is -2.68%. The Potency in test [13] was 0.977 µM (active).

As for `CN(C)CC[C@@H](c1ccc(Br)cc1)c1ccccn1`, the compound was called inactive in test [1], in [14] and in test [7]. Also, the Potency entry in test [2], in [4], in test [5], in [8], in test [9] and in [10] was “inactive” in each case. Moreover, the Potency result in test [15] and in test [16] was “inactive” throughout. Moreover, the results for the Potency in [3] and in test [13] were 2.66 µM (active) and 3.89 µM (active), respectively. The max activation in test [11] is -1.37%.

For `CCCCCCCCCC(=O)OCC`, the outcome in [1], in [14] and in test [7] was inactive. The Potency entry in test [2], in test [3], in [4], in test [6], in [17] and in [8] was “inactive” in each case. Further, the Potency entry in test [9], in test [10], in test [15] and in test [13] was “inactive” throughout. Further, in [16], the Potency was 56.4 µM (active).

Consider `CC(=O)OCCc1ccccc1`, for which the call in [1], in [14] and in test [18] was inactive. The Potency entry in test [2], in test [3], in test [4], in test [6], in test [19] and in test [17] was “inactive” each time. In addition, the Potency result in [8], in test [9], in test [10], in [15], in [13] and in test [16] was “inactive” throughout.

As to `CCCCCOC(=O)COc1cc(N2C(=O)C3=C(CCCC3)C2=O)c(F)cc1Cl`, the compound was called inactive in test [1], in [14] and in test [7]. Also, the Potency entry in [2], in test [3], in [4], in test [6], in [8] and in [9] was “inactive” in each case. Besides, in test [10], the Potency entry was “inactive”. Moreover, the Potency in test [13] and in [16] was 25.2 µM (active) each time.

On to `S=C(S)NCCNC(=S)S`, for which the outcome in test [1], in [14] and in test [7] was inactive. In addition, the Potency result in test [2], in test [3], in [4], in test [5], in test [6] and in test [17] was “inactive” in each case. For the same compound, the Potency entry in test [9], in test [10], in test [15] and in [13] was “inactive” in each case. For the same compound, the Potency in [16] is 31.2 µM (active).

Turning to `OCCC1CCCCN1` (stereo not given), the compound was classed as inactive in test [1], in test [14] and in [7]. For the same compound, the Potency entry in test [2], in test [3], in [4], in [5], in test [6] and in [17] was “inactive” each time. Besides, the Potency entry in test [9], in test [10], in [15] and in test [16] was “inactive” in each case.

Turning to `CCOc1cc(OCC)c(C(=O)CCC(=O)O)cc1OCC`, the outcome in test [1], in test [18] and in test [7] was inactive. The Potency entry in [2], in test [3], in [4], in test [5], in test [6] and in test [19] was “inactive” throughout. The Potency entry in test [9], in test [10], in [15], in test [12] and in test [13] was “inactive” in each case. Also, the max activation in [11] is -2.62%.

These data come from PubChem BioAssay (Tox21).
